Eight compounds from PubChem BioAssay (NCI) can be followed below.

This is part of a sample that, as a whole, favours compounds with a hit. Of some 83,000 tested, about 20% had one in any assay.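 Assay: single dose, 48 h. Readout: percent growth (0 = no net growth; negative = cell death). Active: <10.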 Values without a mark were called inactive. Calls of active or inactive are those of the source.

Test systems include HCT-15 colon; HT29 colon; SNB-75 CNS; SNB-19 CNS; U251 CNS; PC-3 prostate; SK-MEL-5 melanoma; UACC-62 melanoma; LOX IMVI melanoma; SK-MEL-28 melanoma; SK-MEL-2 melanoma; EKVX NSCLC; SN12C renal; UO-31 renal; TK-10 renal; ACHN renal; CAKI-1 renal; CCRF-CEM leukemia; MOLT-4 leukemia; A498 renal.
Common to all, as to test: NCI-60 one-dose screen, 48 h (100 = growth as untreated, 0 = no growth, -100 = all killed)
Common to all, as to details: 10 µM unless noted

As for `CC1(c2ccccc2O)NN=C(/N=C/c2cccc([N+](=O)[O-])c2)N1C(Cc1c[nH]c2ccccc12)C(=O)O` (stereo not drawn), the growth with HCT-15 colon is 98.7%; in the assay on HT29 colon, 102%; in the assay on SNB-75 CNS, 92.3%; in the assay with SNB-19 CNS, 96.9%; with U251 CNS, 96.1%; in the assay on PC-3 prostate, 76.9%. The growth is 93% in the assay on SK-MEL-5 melanoma; 77.6% in the assay with UACC-62 melanoma; 90.5% in the assay on LOX IMVI melanoma; 106% in the assay on SK-MEL-28 melanoma; 87.8% with SK-MEL-2 melanoma; 77.6% with EKVX NSCLC. Further, the growth with SN12C renal is 94.2%; with UO-31 renal, 70.8%; with TK-10 renal, 141%; with ACHN renal it was 91.1%; in the assay on CAKI-1 renal, 93.7%; in the assay on CCRF-CEM leukemia, 81.9%. In addition, the growth with MOLT-4 leukemia was 92.5%.

Consider `O=C1NC(=O)c2c1c1c3ccccc3ccc1c1[nH]c3ccc(Br)cc3c21`, for which the growth with HCT-15 colon is 13.4%; in the assay on HT29 colon it was 26.4%; with SNB-75 CNS, 22.8%; in the assay with SNB-19 CNS, 23.8%; in the assay on U251 CNS it was 20.7%; in the assay with PC-3 prostate it was 3.55% (active). Further, the growth in the assay with SK-MEL-5 melanoma was -82.5% (active); with UACC-62 melanoma, 29.9%; with LOX IMVI melanoma, 22.8%; in the assay on SK-MEL-28 melanoma it was 44.4%; in the assay with SK-MEL-2 melanoma it was 35.4%; in the assay on EKVX NSCLC, 18%. Moreover, the growth in the assay with SN12C renal is 9.28% (active); with UO-31 renal, 2.24% (active); in the assay with TK-10 renal, 36.8%; in the assay on ACHN renal, 1.55% (active); with CAKI-1 renal it was 15.8%; in the assay on CCRF-CEM leukemia it was 10.8%. Moreover, the growth in the assay on MOLT-4 leukemia was 9.35% (active).

With `CC1(C)CC2=C3C=C[C@@H]4[C@@]5(C)CCC(=O)C(C)(C)[C@@H]5CC[C@@]4(C)[C@]3(C)CC[C@@]2(C(=O)O)CC1=O`, the growth in the assay with HCT-15 colon was 57.2%; with HT29 colon, 50.4%; in the assay on SNB-75 CNS, 10%; in the assay on SNB-19 CNS, 96.5%; in the assay on U251 CNS it was 61.2%; in the assay on PC-3 prostate, 74.3%. Further, the growth in the assay with SK-MEL-5 melanoma is 55.2%; in the assay with UACC-62 melanoma, 64%; with LOX IMVI melanoma, 87.2%; with SK-MEL-28 melanoma, 46.5%; in the assay with SK-MEL-2 melanoma, 68.3%; in the assay with EKVX NSCLC, 63.3%. In addition, the growth was 85.1% with SN12C renal; 44.4% in the assay with UO-31 renal; 61.2% in the assay with TK-10 renal; 40.8% in the assay on ACHN renal; 52.3% in the assay on CAKI-1 renal; 42.1% in the assay on A498 renal. Also, the results for the growth in the assay on CCRF-CEM leukemia and with MOLT-4 leukemia were 58% and 54.6%, respectively.

`COc1cc(/C=C\c2cc(/C=C\c3ccc(O)c(OC)c3)n(C(=O)COc3ccc(Cl)cc3Cl)n2)ccc1O`: the growth is 9.52% (active) with HCT-15 colon; 2.93% (active) with HT29 colon; 5.12% (active) in the assay on SNB-75 CNS; 29% in the assay on SNB-19 CNS; 16.3% in the assay with U251 CNS; 10.2% with PC-3 prostate. Further, the growth is -12.9% (active) in the assay with SK-MEL-5 melanoma; 5.87% (active) in the assay on UACC-62 melanoma; 3.79% (active) in the assay with LOX IMVI melanoma; 26.6% with SK-MEL-28 melanoma; -4.36% (active) in the assay on SK-MEL-2 melanoma; 38.4% with EKVX NSCLC. The growth was 8.09% (active) in the assay on SN12C renal; 8.72% (active) in the assay on UO-31 renal; 20.5% in the assay with TK-10 renal; 18.7% in the assay on ACHN renal; 14.8% in the assay with CAKI-1 renal; 4.35% (active) in the assay on CCRF-CEM leukemia. The growth in the assay on MOLT-4 leukemia was -0.332% (active).

Take `Nc1ncnc2c1N=C(c1ccc3c(c1)OCO3)CC(c1ccc([N+](=O)[O-])cc1)N2` (stereo not drawn): the growth with HCT-15 colon was 77%; in the assay with HT29 colon, 86.6%; in the assay with SNB-75 CNS, 59.5%; in the assay with SNB-19 CNS, 86.6%; in the assay with U251 CNS it was 86.8%; with PC-3 prostate, 47%. Also, the growth is 70.3% in the assay on SK-MEL-5 melanoma; 64.8% in the assay on UACC-62 melanoma; 75.5% in the assay on LOX IMVI melanoma; 110% with SK-MEL-28 melanoma; 60.8% in the assay with SK-MEL-2 melanoma; 87.4% in the assay with EKVX NSCLC. For the same compound, the growth was 84% in the assay on SN12C renal; 64.1% with UO-31 renal; 112% with TK-10 renal; 82.4% in the assay on ACHN renal; 99.2% in the assay on CAKI-1 renal; 39.3% in the assay on CCRF-CEM leukemia. In addition, the growth with MOLT-4 leukemia was 99.3%.

With `COc1cccc(CNc2ncnc3c2ncn3C2OC(CO)C(O)C2O)c1O` (stereo not drawn), the growth in the assay on HCT-15 colon is 4.06% (active); with HT29 colon, 26.5%; with SNB-75 CNS it was -12.4% (active); in the assay on SNB-19 CNS it was 31.2%; with U251 CNS it was 12.6%; with PC-3 prostate, 15.7%. Also, the growth is 14.4% in the assay on SK-MEL-5 melanoma; 6.74% (active) in the assay on UACC-62 melanoma; -0.915% (active) in the assay on LOX IMVI melanoma; 29% in the assay with SK-MEL-28 melanoma; -6.73% (active) with SK-MEL-2 melanoma; 24.6% in the assay with EKVX NSCLC. The growth is -3.64% (active) in the assay on SN12C renal; 7.67% (active) in the assay on UO-31 renal; 6.39% (active) in the assay with TK-10 renal; -14.3% (active) in the assay with ACHN renal; -2.16% (active) in the assay on CAKI-1 renal; -17.3% (active) in the assay with CCRF-CEM leukemia. Moreover, the growth with MOLT-4 leukemia is 0.14% (active).

Turning to `COc1cc2oc(-c3cccc(NC(=O)c4cccc(Br)c4)c3)cc(=O)c2c(OC)c1OC`, the growth in the assay on HCT-15 colon was 31.3%; with HT29 colon it was 34.7%; in the assay with SNB-75 CNS, 62.6%; in the assay with SNB-19 CNS, 75.2%; with U251 CNS it was 53.9%; with PC-3 prostate, 34.6%. For the same compound, the growth in the assay with SK-MEL-5 melanoma is 48.6%; in the assay with UACC-62 melanoma it was 57.1%; with LOX IMVI melanoma it was 39.6%; with SK-MEL-28 melanoma it was 71.1%; with SK-MEL-2 melanoma, 54%; in the assay with EKVX NSCLC, 61.3%. Also, the growth is 54.2% in the assay on SN12C renal; 36.8% with UO-31 renal; 65.5% in the assay on TK-10 renal; 44.1% with ACHN renal; 51.4% in the assay on CAKI-1 renal; 30.3% in the assay with CCRF-CEM leukemia. In addition, in the assay on MOLT-4 leukemia, the growth is 41.7%.

Consider `Oc1ccc(CCn2c(O)c(/C=C3\CN=c4ccccc4=N3)sc2=S)cc1`, for which the growth is 35.2% in the assay with HCT-15 colon; 62% in the assay with HT29 colon; 23.2% in the assay on SNB-75 CNS; 82.2% in the assay with SNB-19 CNS; 80.3% with U251 CNS; 60.2% with PC-3 prostate. Also, the growth with SK-MEL-5 melanoma was 88.3%; in the assay on UACC-62 melanoma it was 58%; in the assay on LOX IMVI melanoma, 10.2%; with SK-MEL-28 melanoma it was 77.5%; with SK-MEL-2 melanoma it was 91.5%; in the assay on EKVX NSCLC, 80.8%. The growth is 47.5% in the assay on SN12C renal; 28.9% in the assay with UO-31 renal; 30.8% in the assay on TK-10 renal; 54.3% in the assay on ACHN renal; 34.3% with CAKI-1 renal; 7.79% (active) with CCRF-CEM leukemia. Further, the growth in the assay with MOLT-4 leukemia is 35.9%.
